Test results published in PubChem BioAssay (EPA / NIEHS).
Values joined by “and” are separate entries in the source; they are usually repeats but may differ in a detail not shown here. Identical values can stand only once. Some compounds were tested as several samples or in several runs, with calls that do not always agree. Active and inactive are the calls of the source. How the source made its calls: active means hit-call score of the fitted dose curve at least 0.9, where 1 is the maximum; inactive means score below 0.9.

Key:
Settings in all cases: mRNA level, 48 h; actives raise or lower the signal
[1] = read-out: ABC Transporter (ABCB1), ABCB1 (gene 5243); test: LTEA_HepaRG_ABCB1: Life Technologies and Expression Analysis (LTEA) Assay for ABC Transporter (ABCB1) using HepaRG (AID 2283460)
Summary of the method: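 ABCB1 transcript level measured by TaqMan qRT-PCR against three housekeeping genes after 48 h chemical exposure of differentiated HepaRG cells. Top concentration 100 uM, half-log steps, eight points, 0.5% DMSO vehicle; bidirectional fit relative to DMSO.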

[2] = read-out: growth arrest and DNA damage 45 (GADD45B), GADD45B (gene 4616); test: LTEA_HepaRG_GADD45B: Life Technologies and Expression Analysis (LTEA) Assay for growth arrest and DNA damage 45 (GADD45B) using HepaRG (AID 2283461)
Summary of the method: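 Differentiated HepaRG cells, plated 48 h then switched to serum-free induction medium, were exposed 48 h in duplicate to eight half-log concentrations from 100 uM in 0.5% DMSO; mRNA quantified by qRT-PCR, normalized to ACTB/GAPDH/POLR2A, bidirectional fit versus DMSO.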

[3] = read-out: ABC Transporter (ABCC3), ABCC3 (gene 8714); test: LTEA_HepaRG_ABCC3: Life Technologies and Expression Analysis (LTEA) Assay for ABC Transporter (ABCC3) using HepaRG (AID 2283462)
Summary of the method: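 HepaRG cells in serum-free induction medium were exposed for 48 h in duplicate to 8-point half-log concentrations topping at 100 uM in 0.5% DMSO. ABCC3 mRNA was measured by qRT-PCR normalized to ACTB, GAPDH and POLR2A, with bidirectional fitting versus DMSO.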

[4] = read-out: ABC Transporter (ABCC2), ABCC2 (gene 1244); test: LTEA_HepaRG_ABCC2: Life Technologies and Expression Analysis (LTEA) Assay for ABC Transporter (ABCC2) using HepaRG (AID 2283464)
Summary of the method: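 HepaRG cells were plated 48 h, switched to serum-free induction medium, then exposed in duplicate for 48 h to 8 concentrations (top 100 uM, half-log steps, 0.5% DMSO). ABCC2 mRNA was measured by qRT-PCR normalized to ACTB/GAPDH/POLR2A; bidirectional fitting versus DMSO.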

[5] = read-out: Broad substrate specificity ATP-binding cassette transporter ABCG2 (Homo sapiens) (UniProt Q9UNQ0); test: LTEA_HepaRG_ABCG2: Life Technologies and Expression Analysis (LTEA) Assay for ABC Transporter (ABCG2) using HepaRG (AID 2283465)
Summary of the method: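 ABCG2 transcript was quantified by TaqMan qRT-PCR against three housekeeping genes in HepaRG cells. Cells were treated in duplicate for 48 h across an 8-point half-log series up to 100 uM, with 0.5% DMSO vehicle. Gain or loss versus DMSO was fit.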

[6] = read-out: ATP-citrate lyase (ACLY), ACLY (gene 47); test: LTEA_HepaRG_ACLY: Life Technologies and Expression Analysis (LTEA) Assay for ATP-citrate lyase (ACLY) using HepaRG (AID 2283466)
Summary of the method: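 ACLY mRNA quantified by qRT-PCR on Fluidigm arrays against three housekeeping genes, after 48 h chemical treatment of HepaRG cells (top concentration 100 uM, half-log steps, 0.5% DMSO vehicle). Up- or down-regulation fitted relative to DMSO.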

[7] = read-out: Peroxisomal acyl-coenzyme A oxidase 1 (ACOX1) gene, ACOX1 (gene 51); test: LTEA_HepaRG_ACOX1: Life Technologies and Expression Analysis (LTEA) Assay for Peroxisomal acyl-coenzyme A oxidase 1 (ACOX1) gene using HepaRG (AID 2283467)
Summary of the method: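 ACOX1 transcript levels were quantified by TaqMan qRT-PCR against three housekeeping genes after 48 h chemical exposure of differentiated human HepaRG cells. Exposure used eight half-log steps topping at 100 uM, 0.5% DMSO vehicle, in duplicate. Bidirectional curve fits were made relative to DMSO.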

[8] = read-out: Alkaline Phosphatase, Placental (ALPP) gene, ALPP (gene 250); test: LTEA_HepaRG_ALPP: Life Technologies and Expression Analysis (LTEA) Assay for Alkaline Phosphatase, Placental (ALPP) gene using HepaRG (AID 2283468)
Summary of the method: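 Differentiated human HepaRG cells were plated and cultured 48 h, then exposed in duplicate for 48 h in serum-free induction medium to eight half-log concentrations from 100 uM in 0.5% DMSO. ALPP mRNA was measured by TaqMan qRT-PCR, normalized to ACTB, GAPDH, POLR2A.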

[9] = read-out: Bcl-2 (BAD) gene, BAD (gene 572); test: LTEA_HepaRG_BAD: Life Technologies and Expression Analysis (LTEA) Assay for Bcl-2 (BAD) gene using HepaRG (AID 2283469)
Summary of the method: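 Read-out: qRT-PCR of BAD mRNA, normalized to three housekeeping genes. Human HepaRG cultures got 48 h chemical exposure in 0.5% DMSO, duplicate eight-point half-log series topping at 100 uM. Gain or loss of signal fitted versus DMSO vehicle.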

[10] = read-out: Bcl-2 (BAX) gene, BAX (gene 581); test: LTEA_HepaRG_BAX: Life Technologies and Expression Analysis (LTEA) Assay for Bcl-2 (BAX) gene using HepaRG (AID 2283470)
Summary of the method: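 Human HepaRG cells treated in duplicate for 48 h across eight concentrations (max 100 uM, 0.5% DMSO); BAX expression measured by qRT-PCR.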

[11] = read-out: adenosine kinase (ADK) gene, ADK (gene 132); test: LTEA_HepaRG_ADK: Life Technologies and Expression Analysis (LTEA) Assay for adenosine kinase (ADK) gene using HepaRG (AID 2283471)
Summary of the method: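 Following 48 h exposure of HepaRG cells in 0.5% DMSO (top concentration 100 uM, duplicate wells), ADK mRNA induction or suppression was measured by qRT-PCR, normalised to ACTB/GAPDH/POLR2A, and fitted bidirectionally relative to vehicle.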

[12] = read-out: Alpha-fetoprotein (AFP) gene, AFP (gene 174); test: LTEA_HepaRG_AFP: Life Technologies and Expression Analysis (LTEA) Assay for Alpha-fetoprotein (AFP) gene using HepaRG (AID 2283472)
Summary of the method: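 Measures AFP mRNA change in HepaRG after 48 h chemical exposure (8 half-log concentrations, highest 100 uM, 0.5% DMSO). Fold change relative to DMSO, fitted in both directions.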

[13] = read-out: Apolipoprotein A-V (APOA5) gene, APOA5 (gene 116519); test: LTEA_HepaRG_APOA5: Life Technologies and Expression Analysis (LTEA) Assay for Apolipoprotein A-V (APOA5) gene using HepaRG (AID 2283474)
Summary of the method: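 Differentiated human HepaRG cells were exposed in duplicate for 48 h to eight half-log concentrations from 100 uM in 0.5% DMSO. APOA5 mRNA was quantified by TaqMan qRT-PCR, normalized to ACTB, GAPDH and POLR2A, and fitted bidirectionally against DMSO.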

[14] = read-out: Apoptosis regulator Bcl-2 (Homo sapiens) (UniProt P10415); test: LTEA_HepaRG_BCL2: Life Technologies and Expression Analysis (LTEA) Assay for Bcl-2 gene using HepaRG (AID 2283475)
Summary of the method: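 Each chemical was tested in duplicate on HepaRG cultures held in serum-free induction medium for 48 h, highest concentration 100 uM with half-log dilutions. Transcript levels came from multiplexed qRT-PCR, normalised to housekeeping genes; activity was scored in either direction relative to DMSO.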

[15] = read-out: Bcl-2 (BID) gene, BID (gene 637); test: LTEA_HepaRG_BID: Life Technologies and Expression Analysis (LTEA) Assay for Bcl-2 (BID) gene using HepaRG (AID 2283476)
Summary of the method: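 Assay used HepaRG hepatic cells treated 48 h in serum-free medium with half-log dilutions from 100 uM. Endpoint: BID mRNA, qRT-PCR, normalized to ACTB/GAPDH/POLR2A.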

Caspase-3 (Homo sapiens) = Caspase-3 (Homo sapiens) (UniProt P42574); test: LTEA_HepaRG_CASP3: Life Technologies and Expression Analysis (LTEA) Assay for cysteine-aspartic acid protease (CASP3) using HepaRG (AID 2283477)
Sequence of Caspase-3 (Homo sapiens) (P42574 whole entry, looked up): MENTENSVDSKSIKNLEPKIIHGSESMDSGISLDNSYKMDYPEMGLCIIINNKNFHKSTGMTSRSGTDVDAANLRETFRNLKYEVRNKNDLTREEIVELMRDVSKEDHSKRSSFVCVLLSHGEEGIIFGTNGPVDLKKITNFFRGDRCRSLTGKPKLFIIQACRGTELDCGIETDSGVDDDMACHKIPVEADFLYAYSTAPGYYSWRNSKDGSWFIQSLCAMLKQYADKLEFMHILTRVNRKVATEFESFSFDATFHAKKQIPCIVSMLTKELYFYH
Summary of the method: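 Differentiated human HepaRG cells in serum-free induction medium were exposed 48 h to 8-point half-log concentrations from 100 uM (0.5% DMSO vehicle). CASP3 mRNA was measured by qRT-PCR, normalised to ACTB, GAPDH and POLR2A, with bidirectional fitting against DMSO.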

[16] = read-out: Cytochrome P450 (CYP24A1), CYP24A1 (gene 1591); test: LTEA_HepaRG_CYP24A1: Life Technologies and Expression Analysis (LTEA) Assay for Cytochrome P450 (CYP24A1) using HepaRG (AID 2283478)
Summary of the method: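 Differentiated HepaRG cells, pre-cultured 48 h, were exposed in duplicate for 48 h in serum-free induction medium to 8 half-log concentrations (top 100 uM, 0.5% DMSO). CYP24A1 mRNA was quantified by TaqMan qRT-PCR, normalized to ACTB/GAPDH/POLR2A, fitted bidirectionally versus DMSO.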

[17] = read-out: Cytochrome P450 (CYP1A2), CYP1A2 (gene 1544); test: LTEA_HepaRG_CYP1A2: Life Technologies and Expression Analysis (LTEA) Assay for Cytochrome P450 (CYP1A2) using HepaRG (AID 2283479)
Summary of the method: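 Differentiated human HepaRG cells in serum-free induction medium were exposed in duplicate for 48 h to 8-point half-log concentrations up to 100 uM in 0.5% DMSO. CYP1A2 mRNA measured by qRT-PCR, normalized to ACTB, GAPDH, POLR2A; bidirectional fit vs DMSO.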

[18] = read-out: ABC Transporter (ABCB11), ABCB11 (gene 8647); test: LTEA_HepaRG_ABCB11: Life Technologies and Expression Analysis (LTEA) Assay for ABC Transporter (ABCB11) using HepaRG (AID 2283463)
Summary of the method: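 ABCB11 transcript levels quantified by TaqMan qRT-PCR against three housekeeping genes after 48 h chemical exposure of HepaRG cultures. Concentrations up to 100 uM in half-log steps, 0.5% DMSO vehicle; both induction and suppression scored.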

BCL2L11 (gene 10018) = test: LTEA_HepaRG_BCL2L11: Life Technologies and Expression Analysis (LTEA) Assay for Bcl-2 (BCL2L11) gene using HepaRG (AID 2283473)
Summary of the method: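 Differentiated human HepaRG cells in serum-free induction medium were exposed in duplicate for 48 h to eight concentrations (top 100 uM, half-log steps, 0.5% DMSO). BCL2L11 mRNA was quantified by TaqMan qRT-PCR, normalized to ACTB/GAPDH/POLR2A, bidirectional fit versus DMSO.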

Measured: AC50

Sequence of Apoptosis regulator Bcl-2 (Homo sapiens) (P10415 whole entry, looked up): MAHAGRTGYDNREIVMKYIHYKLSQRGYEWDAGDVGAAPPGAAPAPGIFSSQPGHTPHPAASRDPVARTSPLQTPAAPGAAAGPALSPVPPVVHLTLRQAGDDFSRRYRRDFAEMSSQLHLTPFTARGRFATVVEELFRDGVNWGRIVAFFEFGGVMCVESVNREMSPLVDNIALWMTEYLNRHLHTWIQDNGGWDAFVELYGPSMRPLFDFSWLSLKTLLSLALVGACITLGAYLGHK
Sequence of Broad substrate specificity ATP-binding cassette transporter ABCG2 (Homo sapiens) (Q9UNQ0 whole entry, looked up): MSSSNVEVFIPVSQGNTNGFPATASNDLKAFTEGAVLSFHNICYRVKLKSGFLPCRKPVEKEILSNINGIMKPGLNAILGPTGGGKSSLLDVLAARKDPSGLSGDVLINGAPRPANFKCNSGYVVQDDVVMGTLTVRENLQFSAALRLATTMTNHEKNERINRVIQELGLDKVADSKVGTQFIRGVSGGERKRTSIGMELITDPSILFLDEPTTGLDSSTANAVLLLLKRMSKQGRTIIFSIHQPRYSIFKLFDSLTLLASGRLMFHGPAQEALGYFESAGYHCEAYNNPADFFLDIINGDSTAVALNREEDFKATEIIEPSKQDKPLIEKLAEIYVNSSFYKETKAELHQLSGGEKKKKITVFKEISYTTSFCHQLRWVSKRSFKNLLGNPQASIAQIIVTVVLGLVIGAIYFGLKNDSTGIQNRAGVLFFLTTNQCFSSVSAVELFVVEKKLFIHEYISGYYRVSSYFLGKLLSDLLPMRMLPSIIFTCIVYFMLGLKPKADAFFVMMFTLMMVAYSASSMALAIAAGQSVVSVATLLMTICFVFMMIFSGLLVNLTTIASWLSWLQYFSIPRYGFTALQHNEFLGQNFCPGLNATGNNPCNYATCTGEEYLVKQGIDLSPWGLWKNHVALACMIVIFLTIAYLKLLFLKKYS

CNC(=O)CSP(=S)(OC)OC
active: [17] 16.2 µM
inactive: [1] | [2] | [3] | [4] | [5] | [6] | [7] | [8] | [9] | [10] | [11] | [12] | [13] | [14] | [15] | Caspase-3 (Homo sapiens) | [16]

Oc1ccc(Cl)cc1Cc1ccccc1
inactive: [1] | [2] | [3] | [4] | [5] | [6] | [7] | [8] | [9] | [10] | [11] | [12] | [14] | [15] | Caspase-3 (Homo sapiens) | [16] | [17]
active: [12] 82.5 µM and 90 µM

CNC(=O)Oc1cccc(N=CN(C)C)c1
inactive: [1] | [2] | [3] | [18] | [4] | [5] | [6] | [7] | [8] | [9] | [10] | [11] | [12] | [13] | [14] | [15] | Caspase-3 (Homo sapiens) | [16] | [17]

CC1(c2ccc(Oc3ccccc3)cc2)OC(=O)N(Nc2ccccc2)C1=O (centres undefined)
inactive: [1] | [2] | [3] | [9] | [15] | Caspase-3 (Homo sapiens) | [16]
active: [4] 79.3 µM | [5] 13.2 µM | [6] 3.66 µM | [7] 26.7 µM | [8] 11.2 µM | [10] 12.2 µM | [11] 73.7 µM | [12] 9.81 µM | BCL2L11 (gene 10018) 11.7 µM | [14] 9.6 µM | [17] 50.2 µM

O=[N+]([O-])c1c(Cl)c(Cl)c(Cl)c(Cl)c1Cl
inactive: [1] | [3] | [4] | [5] | [6] | [7] | [8] | [9] | [10] | [11] | [12] | [13] | [14] | [15] | Caspase-3 (Homo sapiens) | [16]
active: [2] 60.7 µM | [17] 36.7 µM

CC(C)(C)C(O)/C(=C\c1ccc(Cl)cc1Cl)n1cncn1 (centres undefined)
active: [1] 84.4 µM | [2] 87.1 µM | [18] 25.1 µM | [4] 80.6 µM | [6] 88.9 µM | [7] 50 µM | [8] 22 µM | [10] 59.4 µM | [12] 19.8 µM | [14] 21.8 µM
inactive: [3] | [5] | [9] | [11] | [15] | Caspase-3 (Homo sapiens) | [16] | [17]
